Laboratory results reported in PubChem BioAssay (Tox21).
Records with an inconclusive call do not appear. The source made the active and inactive calls. Calls come from the whole dose curve.

Experiment: qHTS assay to identify small molecule agonists of the hypoxia (HIF-1) signaling pathway - cell viability counter screen (AID 1224844); note: nearly all actives have a fitted effect of over 50% in size
Conditions: HRE-bla ME-180 viability, CellTiter-Glo luminescence, 17 h; series mostly up to 76.8 µM; activity change, negative = cytotoxicity: at the top concentration
Source text: National Center for Advancing Translational Sciences [NCATS]
NIH Chemical Genomics Center [NCGC]
U.S. Environmental Protection Agency [EPA]
National Institutes of Environmental Health Sciences [NIEHS]
National Toxicology Program [NTP]
U.S. Food and Drug Administration [FDA]
Hypoxia-inducible factor-1 (HIF-1) is the major hypoxia-regulated transcription factor that controls cellular responses to low oxygen concentration. HIF-1 is composed of two subunits: hypoxia responsive HIF-1-alpha and constitutively expressed HIF-1-beta, which is also known as aryl hydrocarbon receptor nuclear translocator. During hypoxic conditions, HIF-1-alpha heterodimerizes with HIF-1-beta and translocates into the nucleus where the HIF-1 complex binds to the hypoxia-response element (HRE) and activates expression of target genes such as VEGF (vascular endothelial growth factor). The HIF-1 pathway is essential to normal growth and development, and is involved in the pathophysiology of cancer, inflammation, and ischemia.
Using a beta-lactamase reporter-gene under control of the hypoxia response element, a cell-based assay [CellSensor(TM) HRE-bla ME-180 from Life Technologies, Carlsbad, CA] was used to measure hypoxia-induced signaling. Tox21 10K library compounds were measured for their ability to induce the reporter gene activity. The cytotoxicity of the Tox21 compound library against HRE-bla ME-180 cell line was tested in parallel by measuring cell viability using CellTiter-Glo assay (Promega, Madison, WI) in the same assay wells.
Tox21 Assay Protocol Summary:
HRE-bla ME-180 cells were dispensed at 2,000 cells per well in 6 uL of assay medium containing 0.5% dialyzed FBS into black wall/clear-bottom 1536-well plates using a Multidrop Combi (Thermo Scientific, Waltham, MA) dispenser. After the assay plates were incubated at 37C and 5% CO2 for 5 hrs, 23 nL of compounds dissolved in DMSO, positive controls or DMSO only was transferred to each well of the assay plate using a Pintool station (Kalypsys, San Diego, CA). The assay plates were incubated at 37C and 5% CO2 for 17 hrs. One uL of LiveBLAzerTM B/G FRET substrate (CCF4-AM) (Life Technologies) was added to each well using a Flying Reagent Dispenser (FRD, Aurora Discovery, San Diego, CA). After 2 hr incubation at room temperature, fluorescence intensity (405 nm excitation, 460 nm and 530 nm emissions) was measured using an Envision plate reader (PerkinElmer, Shelton, CT). For cytotoxicity, 4 ul/well of CellTiter-Glo reagent was added into the assay plates using an FRD. After 30 min incubation at room temperature, the luminescence intensity was measured using a ViewLux plate reader (PerkinElmer).
% is set by controls: 0 for no effect and ±100 for the full control effect.

Compound	activity change, negative = cytotoxicity
CNS(=O)(=O)CCc1ccc2[nH]cc(C3CCN(C)CC3)c2c1	-0.042% [at 35.3 µM] (inactive)
CC(C)CC(=O)O	-1.03% (inactive)
C=C(C)C(=O)OCc1ccccc1	-15% (inactive)
C=CC(OCC)OCC	8.48% (inactive)
CCCCNC1CC(C)(C)NC(C)(C)C1	7.26% (inactive)
CC(C)C(=O)OCc1cccc(OC(=O)[C@@H]2N3C(=O)[C@@H](NC(=O)Cc4ccccc4)[C@H]3SC2(C)C)c1	-0.926% [at 35.3 µM] (inactive)
COc1cc(N)ccc1C	1.91% (inactive)
CCCC(=O)C(C)=O	7.05% (inactive)
CC(C)CCCC(C)(C)O	-22.9% (inactive)
COc1cc2c(cc1OC)[C@@H]1CC(=O)[C@@H](CC(C)C)CN1CC2	-0.445% [at 35.3 µM] (inactive)
O=S(O)(O)=S	-1.07% [at 6.97 µM] (inactive)
C[C@H](CCC(=O)O)[C@H]1CC[C@H]2[C@@H]3C(=O)C[C@@H]4CC(=O)CC[C@]4(C)[C@H]3CC(=O)[C@]12C	-1.22% [at 35.3 µM] (inactive)
CCC(C=O)CC	-19.9% (inactive)
N[C@@H](CCC(=O)Nc1ccc([N+](=O)[O-])cc1)C(=O)O	1.96% (inactive)
O=Cc1ccc(Cl)c(Cl)c1	-12.1% (inactive)
O=C(OCC(COC(=O)c1cccnc1)(COC(=O)c1cccnc1)COC(=O)c1cccnc1)c1cccnc1	5.17% [at 35.3 µM] (inactive)
Cc1cccc(C)c1NC(=O)c1ccccc1C(=O)O	1.61% [at 35.3 µM] (inactive)
COc1ccc2nc(SCc3ncc(C)c(OC)c3C)[nH]c2c1	4.21% [at 35.3 µM] (inactive)
CCCCCCCCOS(=O)(=O)O	-3.18% (inactive)
C[C@@H](O)[C@H]1C(=O)N2C(C(=O)O)=C(SCCN=CN)C[C@H]12	-1.36% [at 35.3 µM] (inactive)

Compound	activity change, negative = cytotoxicity
CC(C)=O	3.93% (inactive)
O=C(OCC(O)CO)c1ccccc1Nc1ccnc2c(C(F)(F)F)cccc12 (stereo not given)	-0.485% [at 35.3 µM] (inactive)
FC(F)(F)c1ccccc1-n1ccnc1	-1.14% [at 35.3 µM] (inactive)
CCCCCCOC(=O)CC	5.48% (inactive)
CCCC/C=C\CCCCCCCCCC=O	-4.26% (inactive)
CC1(C)S[C@@H]2[C@H](N=CN3CCCCCC3)C(=O)N2[C@H]1C(=O)O	1.13% [at 35.3 µM] (inactive)
O=C(O)c1ccc(Cl)cc1Cl	4.49% (inactive)
CCCCCCCCCC(C)=O	5.59% (inactive)
NCCS	-0.202% [at 35.3 µM] (inactive)
COc1ccc(S(=O)(=O)N2c3ccc(Cl)cc3[C@@](O)(c3ccccc3Cl)[C@H]2C(=O)N2CCC[C@@H]2C(N)=O)cc1OC	-15.2% [at 35.3 µM] (inactive)
N#Cc1ccc(C(=O)O)cc1	-0.3% (inactive)
Oc1ccccc1-c1nnco1	2.3% [at 35.3 µM] (inactive)
On1nnc2ccccc21	-12.4% (inactive)
CC(=O)c1sc(C)nc1C	-0.22% (inactive)
CC(CO)c1ccccc1 (stereo not given)	-3.12% (inactive)
CCOC(=O)/C=C/c1ccccc1	1.17% (inactive)
O=C(NCCc1c[nH]c2ccccc12)c1cccnc1	-3.23% [at 35.3 µM] (inactive)
CCCCCCCCCCCCCC	0.387% (inactive)
O=C1c2ccccc2C(=O)N1CCl	-4.74% (inactive)
COCCOC(=O)C1=C(C)NC(C)=C(C(=O)OC(C)C)C1c1cccc([N+](=O)[O-])c1 (stereo not given)	-10.1% [at 35.3 µM] (inactive)
